# ChEMBL document CHEMBL3988442, “University of Dundee, Small-Polar-MMV Screening Library” (2021)
# For some assays here: Potency and affinity values are given separately.
# What was measured:
# Set-up in all cases: scale not given: direction of the effect not stated beside the values
# [1] = biological target: Protein translocase subunit SecA (Escherichia coli (strain K12)) (UniProt P10408); test: Assay to Identify E. coli SecA ATPase Inhibitors; assay type: functional; settings: 30 µM
# [2] = biological target: T1, Ubiquitin-activating enzyme e1, putative (Leishmania donovani (strain BPK282A1)) (UniProt E9BSI1); test: Leishmania donovani Ubiquitin Activating Enzyme (LdE1); assay type: functional; settings: 30 µM
# T1 sequence (whole entry): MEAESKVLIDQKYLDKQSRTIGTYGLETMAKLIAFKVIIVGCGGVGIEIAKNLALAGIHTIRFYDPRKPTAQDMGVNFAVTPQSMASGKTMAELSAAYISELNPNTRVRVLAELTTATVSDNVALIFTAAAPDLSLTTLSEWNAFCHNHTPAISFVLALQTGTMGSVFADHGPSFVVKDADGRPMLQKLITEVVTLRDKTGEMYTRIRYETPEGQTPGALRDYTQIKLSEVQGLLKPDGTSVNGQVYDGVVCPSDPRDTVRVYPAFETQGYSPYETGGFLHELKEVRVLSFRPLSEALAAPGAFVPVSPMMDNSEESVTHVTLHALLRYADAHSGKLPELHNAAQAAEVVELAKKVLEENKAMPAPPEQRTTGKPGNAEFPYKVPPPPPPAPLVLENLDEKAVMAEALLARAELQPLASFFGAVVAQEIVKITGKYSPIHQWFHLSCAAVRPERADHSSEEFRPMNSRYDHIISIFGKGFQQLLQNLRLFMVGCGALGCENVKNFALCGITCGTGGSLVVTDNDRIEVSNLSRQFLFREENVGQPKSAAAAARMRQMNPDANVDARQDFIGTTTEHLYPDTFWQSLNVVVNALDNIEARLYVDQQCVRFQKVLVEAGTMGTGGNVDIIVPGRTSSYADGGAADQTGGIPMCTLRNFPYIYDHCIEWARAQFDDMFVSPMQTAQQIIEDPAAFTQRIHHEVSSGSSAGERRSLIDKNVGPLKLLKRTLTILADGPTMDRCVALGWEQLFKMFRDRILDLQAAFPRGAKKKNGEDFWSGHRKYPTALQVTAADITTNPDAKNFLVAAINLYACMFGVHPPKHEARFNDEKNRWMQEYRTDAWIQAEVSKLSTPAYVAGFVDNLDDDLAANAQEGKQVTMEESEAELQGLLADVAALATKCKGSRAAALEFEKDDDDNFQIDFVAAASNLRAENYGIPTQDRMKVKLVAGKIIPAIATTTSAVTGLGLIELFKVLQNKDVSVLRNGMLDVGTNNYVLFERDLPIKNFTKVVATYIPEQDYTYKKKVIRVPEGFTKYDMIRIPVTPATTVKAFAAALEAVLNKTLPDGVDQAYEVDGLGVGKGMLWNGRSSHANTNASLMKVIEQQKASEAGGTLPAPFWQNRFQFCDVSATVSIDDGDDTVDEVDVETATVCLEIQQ
# [3] = biological target: AMP-activated protein kinase, AMPK (Homo sapiens) (UniProt P54646+O43741+P54619+Q9UGJ0+Q9Y478+Q13131+Q9UGI9); test: AMP-dependent Kinase enzyme assay. An in vitro enzyme assay that detects ADP turnover that is directly proportional to AMPK activity. This uses naive AMPK that is activated during the assay with MK-8722; assay type: functional; settings: 30 µM
# [4] = biological target: Sialic acid-binding Ig-like lectin 9 (Homo sapiens) (UniProt Q9Y336); test: Hs-Siglec9 ALPHAscreen SOP 20170721; settings: 10 µM
# Trypanosoma cruzi = test: Trypanosoma cruzi phosphomannomutase and mannose-1-phosphate guanylyltransferase assay; assay type: functional; settings: 10 µM
# [5] = biological target: T2, Arginase-2, mitochondrial (Homo sapiens) (UniProt P78540); test: in vitro enzyme assay to detect the production of urea directly proportional to the activity of Arginase II; assay type: functional; settings: 33.3 µM; note: in the data most compounds retested in dose-response had high values
# T2 sequence (whole entry): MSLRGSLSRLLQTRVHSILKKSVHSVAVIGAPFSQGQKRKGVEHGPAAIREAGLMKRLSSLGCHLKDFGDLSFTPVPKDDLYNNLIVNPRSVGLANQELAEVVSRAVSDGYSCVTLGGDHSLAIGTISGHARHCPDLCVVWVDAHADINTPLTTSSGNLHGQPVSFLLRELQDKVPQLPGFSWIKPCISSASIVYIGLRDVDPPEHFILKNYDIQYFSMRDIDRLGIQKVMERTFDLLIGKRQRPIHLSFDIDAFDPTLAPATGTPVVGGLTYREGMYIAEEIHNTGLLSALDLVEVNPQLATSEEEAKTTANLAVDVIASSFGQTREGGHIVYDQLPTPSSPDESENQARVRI
# [6] = biological target: T3, Proteasome subunit beta (Trypanosoma cruzi) (UniProt O96673); test: Trypanosoma cruzi proteasome chymotrypsin-like activity (TcProtChymo) assay.; note: in the data most compounds retested in dose-response had high values; assay type: functional; settings: 9.37 µM
# T3 sequence (whole entry): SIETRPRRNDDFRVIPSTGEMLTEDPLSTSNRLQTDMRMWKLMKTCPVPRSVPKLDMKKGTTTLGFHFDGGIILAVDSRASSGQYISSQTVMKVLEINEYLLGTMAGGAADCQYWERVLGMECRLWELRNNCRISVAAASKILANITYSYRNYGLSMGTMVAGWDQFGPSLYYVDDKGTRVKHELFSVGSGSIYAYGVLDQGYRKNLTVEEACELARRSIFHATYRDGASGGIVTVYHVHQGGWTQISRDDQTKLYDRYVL
# Homo sapiens = species on record: Homo sapiens; test: To identify inhibition of the IFN signalling (Jak-Stat) pathway via expression of an eGFP reporter gene under the control of an IFN-stimulated response element (ISRE) containing MxA promoter.; assay type: functional; settings: 30 µM
# [7] = biological target: T4, Tyrosyl-tRNA synthetase, putative (Trypanosoma cruzi (strain CL Brener)) (UniProt Q4DSP6); test: Trypanosoma cruzi tyrosyl tRNA synthetase (TcYRS) _High Tyrosine SOP; assay type: functional; settings: 30 µM; note: in the data most compounds retested in dose-response had high values
# T4 sequence (whole entry): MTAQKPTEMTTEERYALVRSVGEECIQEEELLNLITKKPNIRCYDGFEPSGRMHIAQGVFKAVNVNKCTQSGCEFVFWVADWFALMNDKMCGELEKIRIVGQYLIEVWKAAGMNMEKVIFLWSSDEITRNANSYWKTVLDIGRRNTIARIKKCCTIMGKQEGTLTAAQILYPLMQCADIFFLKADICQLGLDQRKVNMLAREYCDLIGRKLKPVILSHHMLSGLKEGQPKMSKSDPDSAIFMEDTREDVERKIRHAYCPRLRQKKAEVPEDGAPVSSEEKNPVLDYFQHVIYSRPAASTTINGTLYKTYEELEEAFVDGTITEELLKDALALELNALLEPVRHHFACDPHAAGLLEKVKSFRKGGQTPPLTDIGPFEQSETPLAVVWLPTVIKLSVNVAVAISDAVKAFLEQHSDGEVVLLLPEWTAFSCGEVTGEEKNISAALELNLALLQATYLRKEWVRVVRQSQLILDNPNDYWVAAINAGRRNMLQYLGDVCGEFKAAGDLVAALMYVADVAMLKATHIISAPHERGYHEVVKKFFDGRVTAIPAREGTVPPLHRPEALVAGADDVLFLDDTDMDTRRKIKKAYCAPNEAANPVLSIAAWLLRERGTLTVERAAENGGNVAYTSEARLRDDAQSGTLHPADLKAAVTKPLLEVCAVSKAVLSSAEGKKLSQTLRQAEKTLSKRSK
# [8] = biological target: T4, Tyrosyl-tRNA synthetase, putative (Trypanosoma cruzi (strain CL Brener)); test: Trypanosoma cruzi tyrosyl tRNA synthetase (TcYRS) SOP; assay type: functional; settings: 30 µM
# [9] = biological target: Chromo domain-containing protein 1 (Saccharomyces cerevisiae (strain ATCC 204508 / S288c) (Baker's yeast)) (UniProt P32657); test: ScCHD-1 Enzyme Inhibition Assay; assay type: functional; settings: 30 µM; note: in the data most compounds retested in dose-response had high values
# Sequence of Chromo domain-containing protein 1 (Saccharomyces cerevisiae (strain ATCC 204508 / S288c) (Baker's yeast)) (P32657 whole entry, the tested form may be a part): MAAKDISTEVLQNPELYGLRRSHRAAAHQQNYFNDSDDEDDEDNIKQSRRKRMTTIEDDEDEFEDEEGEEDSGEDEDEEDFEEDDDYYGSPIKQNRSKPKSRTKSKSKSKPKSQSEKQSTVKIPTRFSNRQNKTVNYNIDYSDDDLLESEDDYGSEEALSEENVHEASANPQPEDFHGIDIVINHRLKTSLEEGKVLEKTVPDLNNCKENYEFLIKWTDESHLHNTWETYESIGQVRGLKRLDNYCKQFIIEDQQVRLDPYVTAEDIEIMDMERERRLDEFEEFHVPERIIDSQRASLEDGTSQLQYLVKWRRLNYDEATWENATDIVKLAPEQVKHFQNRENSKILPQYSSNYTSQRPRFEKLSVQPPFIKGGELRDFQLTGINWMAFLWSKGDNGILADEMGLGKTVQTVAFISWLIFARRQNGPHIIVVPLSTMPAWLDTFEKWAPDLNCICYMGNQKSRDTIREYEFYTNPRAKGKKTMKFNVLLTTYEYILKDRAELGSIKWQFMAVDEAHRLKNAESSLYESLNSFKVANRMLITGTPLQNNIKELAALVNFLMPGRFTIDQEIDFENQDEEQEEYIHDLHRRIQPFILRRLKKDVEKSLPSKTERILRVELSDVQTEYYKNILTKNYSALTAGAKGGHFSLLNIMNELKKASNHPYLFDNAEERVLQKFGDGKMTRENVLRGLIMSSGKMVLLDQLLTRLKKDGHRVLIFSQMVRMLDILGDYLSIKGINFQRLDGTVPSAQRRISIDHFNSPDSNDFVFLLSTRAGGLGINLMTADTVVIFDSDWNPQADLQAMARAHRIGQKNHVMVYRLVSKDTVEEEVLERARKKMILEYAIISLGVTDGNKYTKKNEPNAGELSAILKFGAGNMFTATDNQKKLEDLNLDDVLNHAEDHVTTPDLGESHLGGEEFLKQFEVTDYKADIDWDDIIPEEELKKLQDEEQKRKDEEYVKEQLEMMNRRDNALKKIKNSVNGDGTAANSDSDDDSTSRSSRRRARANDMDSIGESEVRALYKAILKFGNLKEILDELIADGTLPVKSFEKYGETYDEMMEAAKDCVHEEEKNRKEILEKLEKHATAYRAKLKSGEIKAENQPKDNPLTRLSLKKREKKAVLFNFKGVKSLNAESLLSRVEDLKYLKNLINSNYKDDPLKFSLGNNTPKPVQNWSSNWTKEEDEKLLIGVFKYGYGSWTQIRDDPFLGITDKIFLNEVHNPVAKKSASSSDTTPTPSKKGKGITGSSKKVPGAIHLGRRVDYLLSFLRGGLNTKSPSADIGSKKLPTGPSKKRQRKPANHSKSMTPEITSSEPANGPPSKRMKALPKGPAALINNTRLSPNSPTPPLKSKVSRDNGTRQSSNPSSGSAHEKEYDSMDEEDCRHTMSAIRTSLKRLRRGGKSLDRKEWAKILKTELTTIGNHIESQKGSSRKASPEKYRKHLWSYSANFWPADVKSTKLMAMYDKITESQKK
# Sequence of Protein translocase subunit SecA (Escherichia coli (strain K12)) (P10408 whole entry): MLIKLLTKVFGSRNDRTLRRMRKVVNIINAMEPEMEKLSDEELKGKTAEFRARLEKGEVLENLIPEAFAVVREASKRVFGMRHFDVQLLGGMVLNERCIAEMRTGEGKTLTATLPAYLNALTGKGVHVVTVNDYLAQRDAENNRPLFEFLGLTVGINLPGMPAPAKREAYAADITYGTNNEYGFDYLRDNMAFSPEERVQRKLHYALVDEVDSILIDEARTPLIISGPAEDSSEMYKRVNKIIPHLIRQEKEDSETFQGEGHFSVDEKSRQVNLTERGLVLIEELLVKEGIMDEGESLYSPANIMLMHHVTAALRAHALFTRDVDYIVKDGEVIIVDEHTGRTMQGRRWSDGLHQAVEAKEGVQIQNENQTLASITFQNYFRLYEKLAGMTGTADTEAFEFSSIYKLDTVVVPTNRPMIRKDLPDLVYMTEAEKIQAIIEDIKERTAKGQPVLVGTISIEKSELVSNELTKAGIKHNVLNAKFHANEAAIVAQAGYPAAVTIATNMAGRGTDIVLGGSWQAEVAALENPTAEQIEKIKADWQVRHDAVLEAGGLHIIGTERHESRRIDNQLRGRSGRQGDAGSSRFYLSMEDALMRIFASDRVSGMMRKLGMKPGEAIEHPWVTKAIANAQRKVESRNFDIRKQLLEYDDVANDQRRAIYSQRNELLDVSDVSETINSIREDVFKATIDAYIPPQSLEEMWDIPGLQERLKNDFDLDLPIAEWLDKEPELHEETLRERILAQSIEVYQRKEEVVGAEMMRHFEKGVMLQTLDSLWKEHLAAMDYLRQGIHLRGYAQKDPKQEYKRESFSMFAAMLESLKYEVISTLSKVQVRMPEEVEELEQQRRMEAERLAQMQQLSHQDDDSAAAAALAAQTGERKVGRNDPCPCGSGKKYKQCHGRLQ
# Sequence of Sialic acid-binding Ig-like lectin 9 (Homo sapiens) (Q9Y336 whole entry): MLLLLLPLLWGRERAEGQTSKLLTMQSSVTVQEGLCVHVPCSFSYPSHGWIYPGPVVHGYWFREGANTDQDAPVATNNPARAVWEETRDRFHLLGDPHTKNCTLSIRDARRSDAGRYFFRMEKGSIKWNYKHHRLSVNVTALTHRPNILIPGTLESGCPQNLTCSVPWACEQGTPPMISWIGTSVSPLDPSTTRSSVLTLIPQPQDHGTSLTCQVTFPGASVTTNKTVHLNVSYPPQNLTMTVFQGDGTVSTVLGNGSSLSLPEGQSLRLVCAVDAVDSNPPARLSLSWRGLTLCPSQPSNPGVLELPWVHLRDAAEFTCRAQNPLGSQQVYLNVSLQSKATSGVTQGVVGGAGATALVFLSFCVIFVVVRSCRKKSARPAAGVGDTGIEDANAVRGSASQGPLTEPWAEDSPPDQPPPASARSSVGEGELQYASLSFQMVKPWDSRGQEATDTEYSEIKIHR
SMILES,Percent Effect [1],Percent Effect [2],Percent Effect [3],Percent Effect [4],Percent Effect (Trypanosoma cruzi),Percent Effect [5],Percent Effect [6],Percent Effect (Homo sapiens),Percent Effect [7],Percent Effect [8],Percent Effect [9]
Cc1cccn2c(=O)cc(CN3CCCCC3Cn3cncn3)nc12 (stereo unspecified),-9.82%,-2.7%,-1.37%,-1.48%,-4.2%,-1.74%,9.53%,-10.4%,-1.07%,-6.17%,-6.48%
CN(C)C(CNC(=O)c1cccc(-n2cnnn2)c1)c1ccccc1Cl (stereo unspecified),-1.38%,2.74%,2.54%,-4.62%,-7.64%,3.64%,10.8%,10.5%,3.23%,10%,-3.4%
Cc1nc(C)c(CC(=O)Nc2ncc(C)s2)c(=O)[nH]1,-0.904%,13.2%,-1.41%,14.1%,1.5%,-1.53%,-2.51%,-6.67%,5.39%,17.1%,-5.26%
CCC(C)N(C)S(=O)(=O)c1ccc(CCNC(C)=O)s1 (stereo unspecified),-1.87%,-4.17%,-4.26%,-5.04%,-2.62%,0.442%,8.77%,10.4%,-3.16%,-5.13%,5.31%
CN(C)C(=O)C1CN(Cc2ccccc2)CCN(S(C)(=O)=O)C1 (stereo unspecified),-5.51%,17.6%,8.68%,7.06%,4.35%,-3.02%,3.12%,11.2%,2.15%,9.09%,-19.2%
O=C(NCc1cc[nH]n1)NCC(c1ccco1)N1CCCC1 (stereo unspecified),-3.53%,8.11%,-2.2%,17.4%,1.66%,-0.744%,12.4%,7.09%,5.38%,11.1%,-2.11%
CN(C(=O)c1ccccn1)c1nc2c(s1)CCc1c-2cnn1C,-3.06%,52.7%,11%,-2.4%,4.94%,-4.41%,11.5%,16.9%,-4.3%,1.3%,-15.7%
COCCO[C@H]1CCN(C(=O)C2CCOCC2)[C@H]1Cc1ccncc1,-1.4%,16%,-6.31%,-6.51%,-3.94%,-1.17%,9.6%,16.1%,2.13%,6.41%,-2.62%
Cc1cnn(CCNCCCOc2ccccc2)c1,1.02%,-21.1%,-5.54%,5.86%,3.27%,1.08%,6.85%,-25%,6.4%,3.7%,-0.782%
CC(=O)Nc1nc(CN2CCCC2Cn2cncn2)cs1 (stereo unspecified),-7.57%,13%,-6.56%,16.5%,10.3%,2.85%,9.29%,18.8%,9.71%,26.8%,-12.8%
CCC1=N[C@@]2(CC[C@@H]3CN(S(=O)(=O)CC)C[C@@H]32)C(=O)N1CC(C)C,-2.87%,2.6%,-1.61%,11.1%,-0.493%,-1.94%,0.348%,18.4%,2.12%,8.97%,-4.63%
COCc1nn(C(C)C)c2c1CCN(Cc1cccs1)C2,-0.481%,11%,1.5%,8.32%,0.198%,-0.798%,12.4%,-11.8%,7.29%,16.1%,-1.6%
COC[C@H]1CCC[C@]12CN(CCc1ccccc1)CCO2,0.0327%,12%,1.6%,2.89%,-5.5%,-8.28%,19.8%,4.65%,1.06%,2.56%,-6.74%
CC1CCCN(Cc2csc(-c3ncccn3)n2)CC1 (stereo unspecified),-3.33%,-16.2%,-12.5%,18.6%,8.26%,-1.66%,20.5%,29.2%,13.9%,15.8%,2.62%
CN(C)S(=O)(=O)N1C[C@@H](Oc2ccccn2)[C@H]2OCCC[C@H]21,-3.77%,10.4%,5.04%,3.32%,0.493%,-3.23%,8.7%,24.1%,-4.23%,8.97%,-11.1%
Cc1cnn(CCNCC(O)COc2ccc(Cl)cc2)c1 (stereo unspecified),-3.71%,10.1%,0.158%,12.9%,3.12%,0.76%,-1.88%,-3.16%,3.45%,8.86%,-2.04%
